Where “and” joins values, the source holds several entries; their conditions need not be identical. Identical values can stand only once. This is part of a sample that, as a whole, favours compounds with a hit. Of some 83,000 tested, about 20% had one in any assay.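 Note: values are percent growth. 100 is the growth of untreated cells, values between 100 and 0 indicate rising inhibition; between -100 and 0 indicates cell death.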 Values without a mark were called inactive. Calls of active or inactive are those of the source. Rule for the calls: active = growth percent below 10; inactive = the rest.
tested on: MDA-MB-468 breast; assay: NCI-60 one-dose screen, 48 h (100 = growth as untreated, 0 = no growth, -100 = all killed); details: 10 µM unless noted

Row | Compound | growth
1 | CN1CCN(c2ccc(Nc3nc(NCCNS(=O)(=O)c4ccc5ccccc5c4)c4sccc4n3)cc2)CC1 | 2.8% (active)
2 | CS(=O)(=O)OCCN(CCOS(C)(=O)=O)c1ccc(/C=N/Nc2ccc([N+](=O)[O-])cc2[N+](=O)[O-])cc1 | 87.9%
3 | N=C1CCC(=N)c2c1c(O)c1ccccc1c2O | 93.7%
4 | COc1cccc(Cc2cc(-c3ccccc3)nn(CC(=O)c3ccccc3)c2=O)c1 | 90.6%
5 | CCN(CCNS(C)(=O)=O)c1ccc(N)c(C)c1 | 56.5% and 69.7%
6 | COc1cccc(-c2nn(-c3ccccc3)cc2-c2ccnc(NCCNC(=O)Nc3ccc(Cl)c(Cl)c3)c2)c1 | -17.4% (active)
7 | O=C(/C=C1\C(=O)N(Cc2ccccc2)c2ccccc21)c1ccc(OCCN2CCCCC2)cc1 | 19.6%
8 | O=C(/C=C/c1cccs1)c1ccc(Cl)nc1 | 103%
9 | c1ccc(-c2n[nH]c(-c3ccccn3)n2)nc1 | 100%
10 | c1ccc(Nc2nc3c(s2)CCc2c[nH]cc2-3)nc1 | 83.6%
11 | NS(=O)(=O)c1cccc(Nc2nc(SCC(=O)c3ccc(Cl)cc3)nc3c2CCC3)c1 | 79.8%
12 | CCOC(=O)/C=C1\S/C(=N\Nc2ccc([N+](=O)[O-])cc2[N+](=O)[O-])N(Cc2ccccc2)C1=O | 84.2%
13 | O=c1[nH]c(-c2ccccc2)nc(CN2CCCCC2)c1O | 111%
14 | CC(=O)Oc1cc(OC(C)=O)c2ccccc2c1OC(C)=O | 72.7%
15 | CCc1nc(N)nc(N)c1C#CC(C)c1cc(-c2ccnc(C)c2)c2oc(C)nc2c1 (stereo not given) | -20.6% (active)
16 | C=CCSSc1ncnc2c1ncn2C1OC(CO)C(O)C1O (stereo not given) | 7.11% (active)
17 | FC(F)(F)c1ccc(CNc2ccc(Cc3c[nH]c4ncc(Cl)cc34)cn2)cn1 | -0.191% (active)
18 | COc1ccc(/C=C/C(C)=N/OCC(=O)O)cc1 | 95.6%
19 | c1coc(CNc2c3ccccc3nc3ccccc23)c1 | 29.4%
20 | COc1ccc(/C=C2\SC(=Nc3ccccc3)NC2=O)cc1 | -84.8% (active)

Row | Compound | growth
21 | COc1cc(CN(c2ccc(Cl)cc2)C2OC(=O)c3ccccc32)cc(OC)c1OC (stereo not given) | 16.8%
22 | COc1ccc(Cl)cc1NC(N)=S | 101%
23 | COc1cc2c(c(OC)c1OC)CCC(c1cccc(NC(=O)c3cccc(Cl)c3)c1)O2 (stereo not given) | 60.2%
24 | COC(=O)C1=Nc2ccc(F)cc2/C1=C\c1sc(Nc2ccc(O)cc2)nc1O | 56.1%
25 | C=C(C)[C@@H]1C[C@H](O)Cc2cc(F)ccc2N1 | 89.3%
26 | O=C(CN1CCN(c2cc3c(cc2F)c(=O)c(C(=O)O)cn3C2CC2)CC1)N/N=C/c1ccncc1 | 99.6%
27 | CC(=O)Nc1scc[n+]1Cc1ccccc1 | 103%
28 | N/C(=C\C(=O)n1nc(-c2ccccc2)cc1N)c1ccccc1 | 19.2%
29 | CC(C)(C)OC(=O)N1CC(Cn2cc(C(F)(F)F)c3c(Cl)ncnc32)C1 | -46.8% (active)
30 | O=C(NCc1ccc(Cn2c(=O)sn(-c3ccccc3)c2=O)cc1)OCc1ccc2cccc(O)c2n1 | -73.3% (active)
31 | Cc1cc(N2CCCCC2)nc(N2CCN(CC(=O)Nc3ccc4c(ccn4Cc4ccccc4)c3)CC2)n1 | 37.6%
32 | O=C(O)c1cccc(-n2ncc(Cl)c(Cl)c2=O)c1 | 74.5%
33 | CCCCCCn1c(-c2ccc(C(=O)O/N=C(\N)c3ccc4ccccc4c3)cc2)nc(-c2ccccc2)c1-c1ccccc1 | 78.8%
34 | O=C1c2ccccc2-c2c1c1ccncc1c(=O)n2CCCn1ccnc1 | 28%
35 | CC1(C)CC[C@]23CC[C@]4(C)[C@H](CC[C@@H]5[C@@]6(C)C/C(=C/c7ccncc7)C(=O)C(C)(C)[C@@H]6CC[C@]54C)[C@H]2[C@H]1OC3 | 91.1%
36 | COc1ccc(/C=N/C2=C(C#N)C(c3cccc(Cl)c3)c3c(ccc4ccccc34)O2)cc1 (stereo not given) | 3.32% (active)
37 | CCOC(=O)c1c(C)c2c(n1C)CSc1cc(S(=O)(=O)c3ccccc3)c(=O)[nH]c1-2 | 2.42% [100 µM] (active)
38 | CCCCN(Cc1ccc(C(=O)NO)cc1)C(=O)Nc1ccc(OCCCCCCCCCn2cc(CCCCC(=O)N[C@H](C(=O)N3C[C@H](O)C[C@H]3C(=O)NCc3ccc(-c4scnc4C)cc3)C(C)(C)C)nn2)cc1 | 0.0949% (active)
39 | c1cncc(-c2cn3nc(-c4c[nH]c5ccccc45)sc3n2)c1 | -9.26% (active)
40 | O=Cc1ccc(-c2cn3ccnc3c(-c3ccc4ncn(Cc5ccccc5)c4c3)n2)cc1 | 105%

— PubChem BioAssay (NCI)
